High-throughput results: PubChem, University of Kansas High Throughput Screening Laboratory
Shown is part of a subset that was picked to be rich in hits.
Pf apPOL block: Pf-apPOL DNA polymerase inhibition; Recombinant Pf-apPOL, molecular beacon fluorescence, 1.5 h; inhibition, % at 10 µM; actives 0.25% (n = 210,000); AID 1794808
mHTT CaM bind: mHTT-calmodulin interaction abrogation; P42858; actives 3.6% (n = 190,000); AlphaScreen His-mHTT/GST-CaM binding, luminescence; inhibition, % at 15 µM;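 note: 0% = both proteins with DMSO and 100% = one protein alone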
The depositor's hits bear a star; x = not tested or not shown; + = active, no number; ! = a repeat was not active. Cut-off read from the data, not from the text of the source: active = inhibition above about 50%; inactive = the rest.

SMILES	Pf apPOL block	mHTT CaM bind
O=C(c1cccnc1)N1CCCC2(C1)Nc1ccccc1NC2=NCc1ccccc1 (stereo not drawn)	-4.8	45.5
N#Cc1cccc(NC(=O)CSc2nc3c(c(=O)[nH]2)CN(Cc2ccccc2)CC3)c1	-6.0	53.6*
O=[N+]([O-])c1ccc(N2CCN(Cc3ccc(Br)s3)CC2)cc1	0.5	23.4
O=C1CCCC(=O)N1c1ccc(N2CCc3ccccc3C2)c([N+](=O)[O-])c1	-17.0	37.0
N#CSC(CS(=O)(=O)c1cccc([N+](=O)[O-])c1)c1ccccc1 (stereo not drawn)	-7.4	93.7*
N#Cc1cccc(NC(=O)c2ccncc2)c1	-6.7	x
COc1ccc(C2CC(c3cccc(C)c3)=NN2C(=O)CN2CCCCC2)cc1 (stereo not drawn)	-2.3	41.4
CCCCc1c(C)c(C#N)c2nc3ccccc3n2c1NCCN1CCOCC1	2.4	-8.0
CCCC(=O)N1CCc2c(c(C(=O)NCc3ccc4c(c3)OCO4)nn2C)C1	-7.0	21.3
Cc1ccc(-c2cc(-c3ccncc3)c(C#N)c(N)c2C#N)cc1	2.2	1.6
O=C(Nc1c(F)cccc1F)N1CCc2[nH]cnc2C1c1ccccn1 (stereo not drawn)	-8.5	56.1*
COc1ccc(Nc2nnc(-c3ccc(C(=O)NCCO)cc3)c3ccccc23)cc1	-4.0	1.8
COc1cc(Cl)cc(/C=C2\C(=O)NN(c3ccc(C)c(C)c3)C2=O)c1O	-6.2	14.0
O=C(NC(c1cccc([N+](=O)[O-])c1)c1cc(Cl)c2cccnc2c1O)c1cccnc1 (stereo not drawn)	-6.5	79.0*
O=C(CCSc1ccccc1)N1CCN(c2ccc(-c3ccccn3)nn2)CC1	1.3	100.0*
COc1ccc(NC(=O)C2C(C=C(Cl)Cl)C2(C)C)cc1 (stereo not drawn)	-5.6	-35.5
Cc1nn(C(=O)C(C)N2C(=O)c3ccccc3C2=O)c(C)c1Br (stereo not drawn)	-1.3	-2.9
CCCN1C(=O)/C(=C\c2nc3ccccc3c(=O)[nH]2)c2ccccc21	1.8	37.0
Cc1ccc(N=C2C(=O)N(CN3CCOCC3)c3ccccc32)cc1C	6.6	58.0*
CN1C(=O)c2ccccc2C(C(=O)Nc2ccc(C(F)(F)F)cc2)C1c1cccs1 (stereo not drawn)	9.9	3.0
NC(=O)c1ccc(-c2nnc(Nc3ccc(C(=O)Nc4ccccc4)cc3)c3ccccc23)cc1	-7.4	87.2*
CC(C)COc1ccc(C(=O)Nc2cccc(NC(=O)c3ccco3)c2)cc1	-4.2	7.5
O=C1Nc2ccccc2C1=Cc1c[nH]c2ccc([N+](=O)[O-])cc12	0.2	x
CCOC(=O)C(C)Oc1ccc2c(=O)c(-c3ccccc3)c(C(F)(F)F)oc2c1 (stereo not drawn)	-3.1	-21.8
NC(=O)c1cccc(N=c2oc3ccc(Br)cc3cc2C(N)=O)c1	4.5	71.0*
SMILES	Pf apPOL block	mHTT CaM bind
CCc1ccc(NC(=O)N2CCCC2c2nc(-c3ccc(F)cc3F)no2)cc1 (stereo not drawn)	-1.9	-6.0
COC(=O)C=c1sc2nc3ccccc3n2c1=O	-0.9	x
Cc1cccc(C2=NN(c3ccc(Br)cc3)[C@@H](C(=O)N3CCOC3=O)[C@@H]2c2ccc(Cl)cc2)c1	-4.4	79.7*
O=C(Nc1nnc2ccccn12)c1ccc(F)cc1	-7.7	24.2
Cc1cccnc1N(C(=O)c1ccccc1F)C(=O)c1ccccc1F	0.4	4.8
COc1ccc(OC)c(C=C2SC(=S)N(C(C)C(=O)O)C2=O)c1 (stereo not drawn)	-12.7	15.0
COc1ccc(C=C2Oc3c(ccc4c3CN(CCN3CCOCC3)CO4)C2=O)cc1OC	-29.9	62.3*
O=c1oc2cc(OCc3ccc(Cl)cc3)ccc2c2c1CCCC2	4.0	-6.5
COc1ccc(C(=O)C(C)OC(=O)CCc2c[nH]c3ccccc23)cc1 (stereo not drawn)	-7.1	90.4*
COc1ccc(C(=O)N2CCN(c3ccc(Cl)cc3C)C(=O)C2C)cc1 (stereo not drawn)	-3.2	-2.8
CC(=O)Nc1ccc(Br)cc1C(=O)C(=O)Nc1ccc2c(c1)OCO2	-5.4	x
CS(=O)(=O)N1CCN(c2ccc([N+](=O)[O-])c(Sc3nnnn3-c3ccccc3)c2)CC1	-3.9	-3.7
COc1ccc(C(=O)Nc2c(-c3ccccc3)nc3cc(C)ccn23)cc1OC	-7.2	34.1
Cc1nn(C)c(C)c1Sc1ccc(Br)cc1	-2.8	59.7*!
CCOc1ccc2nc(Cl)c(C3CC(c4ccccc4)=NN3C(=O)CCC(=O)O)cc2c1 (stereo not drawn)	1.3	-4.0
COc1cccc(NC2=C(N(C)C)C(=O)c3ccccc3C2=O)c1	0.9	57.6*
Cc1ccc(C2CC(c3cccn3C)=NN2C(=O)CN(C)C(=O)C(C)C)cc1 (stereo not drawn)	-5.2	62.1*
CC(=O)N1CCc2[nH]c3ccc(C(=O)NCc4ccc(F)cc4)cc3c2C1	3.8	72.0*
O=C(CSc1cn(Cc2ccc(F)cc2)c2ccccc12)N1CCCCC1	2.7	31.0
Cc1ccc(C(=O)Nc2ccc(S(=O)(=O)Nc3nccs3)cc2)o1	-0.3	0.5
O=C(Cc1cccnc1)N1CCc2[nH]ncc2C1	-2.3	-8.0
Cc1c(C(=O)O)cccc1-c1ccc(/C=C/[N+](=O)[O-])o1	-11.5	3.0
COCCNC(=O)c1nc(C)n(C2CCN(C(C)=O)CC2)c1C	-0.4	-3.1
S=c1[nH]nc(-c2ccncc2)n1N=Cc1cccnc1	-7.2	x
COC(=O)c1ccccc1NC(=O)C=NO	-4.8	x
SMILES	Pf apPOL block	mHTT CaM bind
O=C(CSc1nnc(-c2ccco2)c(-c2ccco2)n1)Nc1ccc(Cl)cc1Cl	-4.3	85.0*
COc1cccc(-c2cc(C(=O)N3CCC(NC(=O)c4cccc(N(C)C)c4)CC3)[nH]n2)c1	-4.6	1.5
CC(C)C[C@@H](COCc1cccc(Cl)c1)N1CCN(C(=O)c2ccc(C(F)(F)F)cc2)CCC1=O	-4.3	99.4*
Cn1cc(-c2nc(C(=O)NCc3cccc(F)c3)cs2)c2cccnc21	2.5	91.1*
O=C(CN(c1ccccc1)S(=O)(=O)c1ccccc1[N+](=O)[O-])N1CCCCC1	-5.1	6.6
CCC1CCCCN1C(=O)c1c(C)oc2ccn(Cc3ccccc3F)c(=O)c12 (stereo not drawn)	1.6	67.7*
COc1ccc(C2=NC3(CCCCC3)N(CC(=O)Nc3cccc(Cl)c3)C2=O)cc1	-2.2	37.6
O=C(Nc1ccccc1I)c1cc2cc(Br)ccc2oc1=O	-7.9	9.0
COc1ccc(C2/C=C\CN(C(=O)OCc3ccccc3)CC(=O)N2Cc2ccc(F)cc2)cc1 (stereo not drawn)	-4.9	91.6*
COCCCNC(=O)C(C#N)=CN(C)C	4.9	x
CCCC1=C/C(=C\c2ccc(-c3ccccc3)o2)C(=O)O1	-3.8	50.0*
Cc1cccc(NC(=O)N2CCc3c(C(=O)N4CCN(C)CC4)cccc32)c1	-0.3	-0.1
COc1ccc(Cl)cc1NC(=O)N1CCN(c2ccc(-c3ccco3)nn2)CC1	14.6	64.5*
CCOC(=O)C1C(=O)C=C(c2ccco2)CC1c1ccc(F)cc1 (stereo not drawn)	-2.0	-4.3
COc1ccc(N(C)C(=O)c2nc(C)n(C3CCN(C)CC3)c2C)cc1	6.0	76.4*
CCCc1cnc(N2CCCN(C(=O)NS(=O)(=O)c3ccc(C)cc3)CC2)nc1	-9.2	x
COc1ccc(CCN2CC(C(=O)NCc3ccc(Cl)cc3)CC2=O)cc1OC (stereo not drawn)	3.4	7.7
O=C(Nc1ccc2c(c1)OCO2)c1ccc(Br)cc1	-1.1	-0.3
COc1ccc(-n2nc3c(c2NC(=O)/C=C/c2ccc(OC)c(OC)c2)CSC3)cc1	78.3*	32.0
CC1(C)CC(=O)C2=C(C1)c1c(ccc3ncccc13)NC2c1ccc(Cl)cc1 (stereo not drawn)	57.8*	18.0
